# Inconclusive results are not listed. Entries that show only a call come without a potency. The source made the active and inactive calls. Unless noted, calls come from the whole dose curve; as a rule, active = well fitted curve in the direction sought with a large enough effect; inconclusive = small, poorly fitted or top-dose-only effect, or another doubt; inactive = no such curve, though single readings can be large; an effect the other way counts as inactive or inconclusive.
# Key:
# [1] = Validation of Assay for Modulators of Lamin A Splicing (AID 1459; active = well fitted curve in the direction sought with a large enough effect in the signal ratio; the % refers to the signal ratio;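 note: cells exposed to compound for two days before reading; ratio rise marks activators and ratio drop marks inhibitors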)
# Procedure, shortened: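 Dual-reporter HeLa S3 line (lamin A-EGFP minigene, DsRed2) treated with compounds 48 hrs, 0.5% DMSO final. Endpoint: EGFP/DsRed2 total intensity ratio from laser-scanning microplate cytometry.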
# [2] = qHTS Assay for Lipid Storage Modulators (AID 1519; calls by dose curve); conditions: Drosophila S3 cells, BODIPY lipid droplet/cell ratio, laser cytometry, cells loaded with oleic acid
# Procedure, shortened: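 Cells seeded at 5,000 per well were treated with compounds over a concentration series and loaded with oleic acid (400 uM, as added). Lipid droplet fluorescence (488 nm excitation, 500-530 nm channel) was read by laser-scanning cytometry and normalized to 20 uM Triacsin C.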
# [3] = target: DNA repair nuclease/redox regulator APEX1 (Homo sapiens) (UniProt P27695); assay: qHTS Validation Assay for Inhibitors of the Human Apurinic/apyrimidinic Endonuclease 1 (APE1) (AID 1705;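 note: TAMRA fluorescence gain over two minutes as APE1 cuts a quenched THF abasic duplex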)
# Sequence of DNA repair nuclease/redox regulator APEX1 (Homo sapiens) (P27695 whole entry, looked up): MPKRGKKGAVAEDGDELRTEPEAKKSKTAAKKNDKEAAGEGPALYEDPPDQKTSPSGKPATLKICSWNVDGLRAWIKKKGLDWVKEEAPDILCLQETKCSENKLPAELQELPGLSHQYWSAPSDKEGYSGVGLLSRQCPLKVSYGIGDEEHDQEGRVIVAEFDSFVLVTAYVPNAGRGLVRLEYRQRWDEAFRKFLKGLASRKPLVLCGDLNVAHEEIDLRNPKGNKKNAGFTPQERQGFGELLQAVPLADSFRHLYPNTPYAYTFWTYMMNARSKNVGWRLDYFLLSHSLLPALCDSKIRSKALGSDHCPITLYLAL
# Procedure, shortened: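 Substrate: 50 nM final fluorophore/quencher THF-abasic duplex. Enzyme preincubated with compounds 15 min, RT. Progress derived from fluorescence difference, third minus first kinetic read.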
# [4] = Counterscreen for APE1 Inhibitors: Fluorescent Dye Displacement Validation Assay (AID 1707)
# Procedure, shortened: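 Assay buffer: Tris-HCl pH7.5 with 50mM NaCl, 2 mM MgCl2, 0.01% Tween-20. Dye 250 nM, duplex 50 nM final. Readout: decrease in ThO endpoint fluorescence, 480 nm excitation, 540 nm emission.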
# [5] = target: Endonuclease 4 (Escherichia coli (strain K12)) (UniProt P0A6C1); assay: Counterscreen for APE1 Inhibitors: qHTS Validation Assay for Inhibitors of Endonuclease IV (AID 1708)
# Procedure, shortened: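 2 nM enzyme was preincubated with compounds for 15 min at room temperature in 50 mM Tris-HCl pH 7.5, 50 mM NaCl, 2 mM MgCl2, 1 mM DTT, 0.01% Tween-20. 50 nM THF-abasic TAMRA/BHQ-2 duplex substrate started the reaction.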
# [6] = qHTS for differential inhibitors of proliferation of Plasmodium falciparum line GB4 (AID 1816); conditions: Potency: Plasmodium falciparum GB4 proliferation inhibition;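 note: parasite growth measured after 72 h incubation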
# [7] = qHTS for differential inhibitors of proliferation of Plasmodium falciparum line 3D7 (AID 1876);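 note: parasite growth measured after three days of culture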
# [8] = qHTS for differential inhibitors of proliferation of Plasmodium falciparum line D10 (AID 1877);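 note: parasites grown with compound for 72 h before DNA staining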
# [9] = qHTS for differential inhibitors of proliferation of Plasmodium falciparum line HB3 (AID 1886); conditions: Potency: Plasmodium falciparum HB3 proliferation inhibition;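 note: parasites grown with compound for 72 h before SYBR Green readout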
# [10] = qHTS Assay for Modulators of Human Peripheral Myelin Protein 22 (PMP22) Expression/Activity (AID 1967; active = well fitted curve in the direction sought with a large enough effect in the signal ratio; the % refers to the signal ratio)
# Procedure, shortened: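 Engineered MSC80 cells, Pmp22-promoter green and EF-alpha red luciferase reporters; 24h compound treatment at 37 °C. Concentration-response fits on green, red and ratio signals, each overlap-corrected, with %Activity normalized to untreated wells.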
# [11] = target: Ferritin light chain (Equus caballus) (UniProt P02791); assay: qHTS Validation Assay for Identification of Novel General Anesthetics (AID 2323)
# Sequence of Ferritin light chain (Equus caballus) (P02791 2-175 limits assumed): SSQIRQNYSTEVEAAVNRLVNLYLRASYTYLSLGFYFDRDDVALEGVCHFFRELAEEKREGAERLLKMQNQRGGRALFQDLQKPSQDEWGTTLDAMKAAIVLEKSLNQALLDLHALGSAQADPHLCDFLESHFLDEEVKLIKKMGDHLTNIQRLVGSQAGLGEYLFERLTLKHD
# Procedure, shortened: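 Normalized fluorescence response, scaled between free 1-AMA and 1-AMA/apoferritin complex, fitted to a four-parameter Hill equation for concentration-effect values. Binding mix: 10 uM horse-spleen apoferritin, 50% saturated 1-AMA in PBS; read 380/535 nm after 10 min.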
# [12] = target: ATP-dependent DNA helicase Q1 (Homo sapiens) (UniProt P46063); assay: qHTS Validation Assay for Inhibitors of RecQ-Like Dna Helicase 1 (RECQ1) (AID 2353)
# Sequence of ATP-dependent DNA helicase Q1 (Homo sapiens) (P46063 whole entry, looked up): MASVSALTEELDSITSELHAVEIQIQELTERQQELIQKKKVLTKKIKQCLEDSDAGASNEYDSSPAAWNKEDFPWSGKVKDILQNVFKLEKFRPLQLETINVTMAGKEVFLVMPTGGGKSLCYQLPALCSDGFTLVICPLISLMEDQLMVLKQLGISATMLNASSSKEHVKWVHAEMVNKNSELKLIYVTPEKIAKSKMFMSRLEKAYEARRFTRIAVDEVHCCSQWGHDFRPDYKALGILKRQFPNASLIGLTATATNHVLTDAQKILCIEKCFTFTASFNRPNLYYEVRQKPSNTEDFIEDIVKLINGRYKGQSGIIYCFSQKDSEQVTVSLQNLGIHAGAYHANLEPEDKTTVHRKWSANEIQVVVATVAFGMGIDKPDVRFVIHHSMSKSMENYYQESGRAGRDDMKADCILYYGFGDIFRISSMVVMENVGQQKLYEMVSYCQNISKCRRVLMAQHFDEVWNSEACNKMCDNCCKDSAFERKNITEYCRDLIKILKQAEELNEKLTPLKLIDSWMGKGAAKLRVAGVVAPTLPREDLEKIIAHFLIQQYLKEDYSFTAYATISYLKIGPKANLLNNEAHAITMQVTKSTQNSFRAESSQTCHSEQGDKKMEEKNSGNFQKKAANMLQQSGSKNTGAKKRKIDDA
# Procedure, shortened: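 50 nM RECQ1T1 preincubated 15 min with compound in Tris pH 8.0 buffer with MgCl2, DTT, Tween-20 and 2.5 ug/ml poly(dI-dC); started with 200 nM TAMRA/BHQ-2 forked duplex and 2 mM ATP. Unwinding read as fluorescence (525/598 nm), two reads 2 h apart.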
# [13] = target: RecQ-like DNA helicase BLM (Homo sapiens) (UniProt P54132); assay: qHTS Validation Assay for Inhibitors of Bloom's syndrome helicase (BLM) (AID 2364)
# Procedure, shortened: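 BLM 50 nM in 25 mM Tris-HCl pH 8.0, 5 mM NaCl, 2 mM MgCl2, 1 mM DTT, 0.01% Tween-20, 2.5 ug/ml poly(dI-dC); 15 min cpd preinc, RT. Start: 200 nM forked DNA + 2 mM ATP (final). TAMRA read, 2 reads 2 h apart.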
# [14] = Cytometric Cell-Based qHTS for Inhibitors of the mTORC1 Signaling Pathway in MEF (Tsc2-/-, p53-/-) Cells (AID 2660);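 note: percent of cells above a phospho-rpS6 to PI ratio cutoff in each well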
# Procedure, shortened: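 Cells are plated, treated with compound for 24 hrs at 37 degree Celsius, then fixed, blocked and immunostained for phospho-rpS6 Ser235/236. Propidium iodide counterstain follows. Per-well % positive cells is derived from the PI-normalized phospho-S6 signal.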
# [15] = High Content Imaging Cell-Based qHTS for Inhibitors of the mTORC1 Signaling Pathway in MEF (Tsc2-/-, p53-/-) Cells (AID 2666); conditions: at 38.3 µM (top of the series);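 note: percent of cells scored positive for phospho-rpS6 Ser235/236 immunostaining by imaging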
# Procedure, shortened: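 Read-out: % positive cells per well, with thresholds from highest- and lowest-signal wells, based on phospho-rpS6 (Ser235/236) intensity normalized to Hoechst nuclear stain. Cells: Tsc2-/-, p53-/- MEFs carrying empty vector; compound 24 hrs, 37 degree Celsius.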
# [16] = High Content Imaging Cell-Based qHTS for Inhibitors of the mTORC1 Signaling Pathway in MEF Cells (AID 2667);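 note: Tsc2-/- p53-/- MEFs stably re-expressing wild-type Tsc2 exposed 24 h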
# Procedure, shortened: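 MEF (Tsc2-/-, p53-/-, WT Tsc2 re-expressed); cpd 24 h, 37 °C; PFA fix; Alexa-488 anti-p-rpS6 Ser235/236, PI, Hoechst; IN Cell imaging; Hoechst/Alexa-488 intensity ratio; % active cells, thresholds set from rapamycin and DMSO wells.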
# [17] = Cytometry Cell-Based qHTS for Inhibitors of the mTORC1 Signaling Pathway in MEF cells (AID 2668);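 note: Tsc2-/- p53-/- mouse embryonic fibroblasts stably re-expressing wild-type Tsc2; percent cells positive for phospho-rpS6 Ser235/236 relative to propidium iodide stain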
# Procedure, shortened: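 In MEFs grown in DMEM + 10% FBS, a 24 hrs compound exposure preceded imaging of phospho-rpS6 Ser235/236 by laser-scanning cytometry.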
# [18] = Validation screen for small molecules that induce DNA re-replication in MCF 10A normal breast cells (AID 463097); note: nearly all actives have a fitted effect of over 60% in size
# Procedure, shortened: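 Following 48 hr compound incubation (37 C, 5% CO2), MCF 10A cells receive Hoechst for 40 min at 37 C. Nuclei are then scanned (excitation 405 nm, emission 500-530 nm) for total fluorescence intensity.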
# [19] = target: DNA polymerase III PolC-type (Bacillus subtilis (strain 168)) (UniProt P13267); assay: qHTS Validation Assay for the Inhibitors of DNA Replication in Gram-Positive Bacteria (AID 485295);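 note: reconstituted holoenzyme with PolC plus beta clamp SSB and primase; PicoGreen fluorescence of double-stranded DNA made on primed circular M13 template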
# Procedure, shortened: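 Inhibition of DNA synthesis by the reconstituted PolC holoenzyme, monitored through PicoGreen staining of dsDNA formed from ssM13Gori, dNTPs and NTPs, with compound preincubation and room-temperature reaction.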
# [20] = target: Tumor susceptibility gene 101 protein (Homo sapiens) (UniProt Q99816); assay: qHTS Validation Assay for Iinhibitors of HIV-1 Budding by Blocking the Interaction of PTAP/TSG101 (AID 485342; calls by dose curve)
# Sequence of Tumor susceptibility gene 101 protein (Homo sapiens) (Q99816 whole entry, looked up, the tested form may be a part): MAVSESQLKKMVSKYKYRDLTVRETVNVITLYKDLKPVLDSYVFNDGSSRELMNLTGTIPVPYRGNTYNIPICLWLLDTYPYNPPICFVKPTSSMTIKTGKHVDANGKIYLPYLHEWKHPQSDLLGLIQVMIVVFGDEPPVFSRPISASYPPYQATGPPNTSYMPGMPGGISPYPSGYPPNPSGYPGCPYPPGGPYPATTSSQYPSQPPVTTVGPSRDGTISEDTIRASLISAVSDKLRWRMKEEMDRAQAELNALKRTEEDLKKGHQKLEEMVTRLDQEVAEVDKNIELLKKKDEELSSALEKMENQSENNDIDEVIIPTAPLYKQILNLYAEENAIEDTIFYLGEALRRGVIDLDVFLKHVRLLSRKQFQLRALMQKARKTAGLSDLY
# Procedure, shortened: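 Compound wells held the Tsg101 binding domain (10 uM) and a FITC-conjugated PTAP peptide (50 nM) in buffer at pH 7.5 containing 0.15 M NaCl and 0.01% Tween 20; polarization was recorded after 20 min, r.t.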
# [21] = qHTS Validation Assay to Find Inhibitors of Chronic Active B-Cell Receptor Signaling (AID 485345; active = well fitted curve in the direction sought with a large enough effect in the main read-out, with a control signal flat, not every such curve was filed as active)
# Procedure, shortened: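 TMD8 ABC-DLBCL cells with dox-inducible green luciferase–IκBα fusion and red native luciferase; compounds 46 uM–3 nM, 4 h at 37C with doxycycline in 0.5% FBS IMDM. Green/red ratio normalized to basal and 10 uM MG-132.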
# [22] = target: Thioredoxin reductase 1, cytoplasmic (Rattus norvegicus) (UniProt O89049); assay: qHTS Assay for Substrates of Mammalian Selenoprotein Thioredoxin Reductase 1 (TrxR1) (AID 488772);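 note: NADPH fluorescence in the first read after selenite addition and not the 8 min delta; a drop in NADPH fluorescence below the no-compound background marks a TrxR1 substrate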
# Sequence of Thioredoxin reductase 1, cytoplasmic (Rattus norvegicus) (O89049 whole entry, looked up): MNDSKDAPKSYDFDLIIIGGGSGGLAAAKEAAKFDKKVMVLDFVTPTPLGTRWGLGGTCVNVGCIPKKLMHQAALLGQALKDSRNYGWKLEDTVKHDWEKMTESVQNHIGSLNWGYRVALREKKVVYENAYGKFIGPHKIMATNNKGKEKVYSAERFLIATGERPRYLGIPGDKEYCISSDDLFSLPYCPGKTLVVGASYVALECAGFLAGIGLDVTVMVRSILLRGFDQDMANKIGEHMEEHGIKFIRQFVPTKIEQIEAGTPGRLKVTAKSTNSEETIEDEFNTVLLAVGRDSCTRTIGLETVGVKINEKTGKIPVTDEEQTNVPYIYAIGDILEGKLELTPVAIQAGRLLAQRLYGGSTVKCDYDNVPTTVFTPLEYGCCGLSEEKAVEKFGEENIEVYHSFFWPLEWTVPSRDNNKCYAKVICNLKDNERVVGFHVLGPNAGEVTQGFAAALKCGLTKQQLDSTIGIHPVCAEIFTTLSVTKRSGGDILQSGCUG
# Procedure, shortened: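 Quantitative HTS in Tris-HCl buffer at pH 7.5 with EDTA and Tween-20, using rat TrxR1, 400 uM NADPH and 400 uM selenite (final). A fall in initial NADPH fluorescence relative to background marked substrate behaviour.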
# [23] = target: Thioredoxin reductase 1, cytoplasmic (Rattus norvegicus) (UniProt O89049); assay: qHTS Assay for Inhibitors of Mammalian Selenoprotein Thioredoxin Reductase 1 (TrxR1) (AID 488773); conditions: Potency: inhibition;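 note: drop in NADPH fluorescence over an 8 min run after selenite addition; nearly all actives have a fitted effect of over 40% in size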
# Procedure, shortened: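 Steps: enzyme (90 nM) plus NADPH (400 uM final), 5 min at ~22 deg C; compound added, 15 min; selenite (400 uM final) added; fluorescence followed for 8 min. Concentration-response curves derived from the normalized delta values.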
# [24] = target: Flap endonuclease 1 (Homo sapiens) (UniProt P39748); assay: qHTS Validation Assay for the Inhibitors of Human Flap endonuclease 1 (FEN1) (AID 488816)
# Sequence of Flap endonuclease 1 (Homo sapiens) (P39748 whole entry, looked up): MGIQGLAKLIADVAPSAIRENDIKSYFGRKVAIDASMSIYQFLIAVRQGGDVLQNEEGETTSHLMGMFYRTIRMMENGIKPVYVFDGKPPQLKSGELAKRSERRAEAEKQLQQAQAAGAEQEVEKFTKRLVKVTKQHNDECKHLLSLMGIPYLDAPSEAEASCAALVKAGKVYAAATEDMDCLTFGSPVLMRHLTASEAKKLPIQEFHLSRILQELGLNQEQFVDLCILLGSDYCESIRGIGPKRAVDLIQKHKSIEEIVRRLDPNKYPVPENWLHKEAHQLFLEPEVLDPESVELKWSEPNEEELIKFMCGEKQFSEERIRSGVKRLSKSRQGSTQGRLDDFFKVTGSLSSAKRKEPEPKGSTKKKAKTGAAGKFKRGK
# Procedure, shortened: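 FEN1, dispensed as a 10 nM reagent, was preincubated with pin-transferred compounds for 15 min at room temperature before substrate was added (50 nM final). Plates were read at 0 and 15 min, and a four-parameter Hill equation was fitted to the concentration-response data.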
# [25] = target: M-phase phosphoprotein 8 (Homo sapiens) (UniProt Q99549); assay: qHTS Validation Assay for Inhibitors for MPP8 Chromodomain Interactions with Methylated Histone Tails (AID 488949);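 note: 50 nM MPP8 with 50 nM peptide preformed then compounds added for 30 min; AlphaScreen signal from MPP8 chromodomain bound to biotinylated H3K9me3 peptide; top concentration of the series differs between compounds; nearly all actives have a fitted effect of over 55% in size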
# Sequence of M-phase phosphoprotein 8 (Homo sapiens) (Q99549 whole entry, looked up): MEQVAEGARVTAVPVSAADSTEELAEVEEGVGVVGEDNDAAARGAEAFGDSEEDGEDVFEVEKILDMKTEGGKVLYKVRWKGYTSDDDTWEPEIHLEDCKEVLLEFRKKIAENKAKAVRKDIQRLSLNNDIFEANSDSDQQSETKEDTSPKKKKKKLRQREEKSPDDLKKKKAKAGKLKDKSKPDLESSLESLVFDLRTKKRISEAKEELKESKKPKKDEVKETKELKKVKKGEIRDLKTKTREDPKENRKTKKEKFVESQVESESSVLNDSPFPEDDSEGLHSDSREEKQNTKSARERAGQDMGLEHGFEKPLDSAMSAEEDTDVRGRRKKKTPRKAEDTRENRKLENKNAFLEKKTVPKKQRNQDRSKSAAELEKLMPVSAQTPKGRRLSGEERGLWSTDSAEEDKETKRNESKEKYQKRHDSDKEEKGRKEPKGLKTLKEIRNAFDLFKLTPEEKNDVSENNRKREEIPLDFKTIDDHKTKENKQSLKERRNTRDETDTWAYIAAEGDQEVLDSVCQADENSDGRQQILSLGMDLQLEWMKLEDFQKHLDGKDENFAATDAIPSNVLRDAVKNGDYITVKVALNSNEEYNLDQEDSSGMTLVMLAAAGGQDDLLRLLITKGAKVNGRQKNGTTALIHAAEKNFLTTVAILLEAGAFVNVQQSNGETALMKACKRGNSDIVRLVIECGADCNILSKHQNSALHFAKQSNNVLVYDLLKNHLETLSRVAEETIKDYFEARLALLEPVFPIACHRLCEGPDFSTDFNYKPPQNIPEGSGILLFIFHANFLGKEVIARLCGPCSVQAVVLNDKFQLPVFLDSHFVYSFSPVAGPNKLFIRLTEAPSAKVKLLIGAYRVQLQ
# Procedure, shortened: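 Chemiluminescent proximity assay: histidine-tag capture via nickel acceptor beads, biotin peptide via streptavidin donor beads. Protein and peptide each at 50 nM, pH 7.4, with 30 min incubations at room temperature for complex formation, compound exposure and bead binding.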
# [26] = target: Chromobox protein homolog 1 (Homo sapiens) (UniProt P83916); assay: qHTS Validation Assay for Inhibitors of HP1-beta Chromodomain Interactions with Methylated Histone Tails (AID 488953);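 note: loss of AlphaScreen luminescence from HP1-beta binding biotinylated H3K9me3 peptide; nearly all actives have a fitted effect of over 50% in size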
# Sequence of Chromobox protein homolog 1 (Homo sapiens) (P83916 whole entry, looked up): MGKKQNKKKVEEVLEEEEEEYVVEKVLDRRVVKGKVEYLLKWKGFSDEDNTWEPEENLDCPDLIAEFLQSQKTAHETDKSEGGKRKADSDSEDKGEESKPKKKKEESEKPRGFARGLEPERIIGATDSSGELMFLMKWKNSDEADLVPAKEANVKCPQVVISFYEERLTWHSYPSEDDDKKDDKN
# Procedure, shortened: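 HP1-beta (50 nM) was preincubated 30 min at room temperature with biotinylated H3(1-18)K9me3 peptide (50 nM) in PBS pH 7.4, 0.01% Tween-20, then with compounds 30 min. AlphaScreen signal was read after streptavidin donor/nickel chelate acceptor beads (10 ug/mL final).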
# [27] = target: Methanococcus maripaludis chaperonin (MmCpn) (UniProt Q6LX38); assay: High-Throughput Screening for Modulators of Cytosolic Chaperonin Activity: MmCpn Primary Screen (AID 488978)
# Sequence of Methanococcus maripaludis chaperonin (MmCpn) (Q6LX38 1-543): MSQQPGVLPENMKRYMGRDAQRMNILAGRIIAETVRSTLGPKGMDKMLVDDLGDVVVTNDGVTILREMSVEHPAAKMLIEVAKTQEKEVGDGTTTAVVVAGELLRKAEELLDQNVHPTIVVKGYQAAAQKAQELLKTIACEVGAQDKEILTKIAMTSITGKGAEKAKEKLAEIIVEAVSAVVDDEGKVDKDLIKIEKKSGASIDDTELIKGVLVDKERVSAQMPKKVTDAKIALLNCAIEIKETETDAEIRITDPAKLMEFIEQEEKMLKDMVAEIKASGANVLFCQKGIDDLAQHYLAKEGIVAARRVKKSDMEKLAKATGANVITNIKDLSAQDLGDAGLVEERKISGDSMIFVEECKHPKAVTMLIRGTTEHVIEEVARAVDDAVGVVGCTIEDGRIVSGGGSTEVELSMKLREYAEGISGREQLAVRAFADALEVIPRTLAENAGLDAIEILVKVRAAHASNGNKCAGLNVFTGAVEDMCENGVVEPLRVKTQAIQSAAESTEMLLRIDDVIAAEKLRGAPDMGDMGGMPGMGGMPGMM
# Procedure, shortened: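 HTRF readout (320 nm excitation, 590/665 nm emission) of ADP generated by 50 nM MmCpn hydrolysing 30 uM ATP during 10 min at 37C; compound preincubated 5 min RT.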
# [28] = target: Transient receptor potential cation channel subfamily V member 1 (Homo sapiens) (UniProt Q8NER1); assay: HTS Assay for Compounds that Act as Enhancers of the Vanilloid Receptor 1 (AID 488979)
# Procedure, shortened: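 TRPV1-expressing cells loaded with Fluo-8 calcium dye; compounds added and calcium influx read kinetically for 3 min (agonist phase), then capsaicin at EC20 added and read 2 min more for enhancement. Fluorescence ex 480/em 520 nm.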
# [29] = target: Thyrotropin receptor (Homo sapiens) (UniProt P16473); assay: qHTS Assay for Antagonists of the Thyroid Stimulating Hormone Receptor (AID 488980)
# Procedure, shortened: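 Inhibition of TSH-stimulated cAMP accumulation was quantified by homogeneous time-resolved FRET in TSHR-transfected HEK293 cells. Agonist: TSH, 4 nM final (EC80).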
# [30] = target: D(1A) dopamine receptor (Homo sapiens) (UniProt P21728); assay: HTS Assay for Allosteric Agonists of the Human D1 Dopamine Receptor: Primary Screen for Agonists (AID 488981)
# Sequence of D(1A) dopamine receptor (Homo sapiens) (P21728 whole entry, looked up): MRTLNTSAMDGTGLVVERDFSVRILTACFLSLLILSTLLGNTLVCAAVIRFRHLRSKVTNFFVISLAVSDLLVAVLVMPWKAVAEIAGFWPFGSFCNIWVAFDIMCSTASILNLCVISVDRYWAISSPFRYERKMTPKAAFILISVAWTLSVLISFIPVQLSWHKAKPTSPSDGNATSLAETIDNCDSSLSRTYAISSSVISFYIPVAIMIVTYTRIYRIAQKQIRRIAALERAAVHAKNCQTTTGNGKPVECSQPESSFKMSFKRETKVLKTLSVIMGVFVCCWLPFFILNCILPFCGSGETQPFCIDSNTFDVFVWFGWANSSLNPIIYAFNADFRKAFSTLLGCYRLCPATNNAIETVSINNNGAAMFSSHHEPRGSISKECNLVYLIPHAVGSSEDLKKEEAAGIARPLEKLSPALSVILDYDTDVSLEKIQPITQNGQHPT
# Procedure, shortened: (§1)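 Tetracycline-induced HEK293 T-REx cells force-coupled to calcium signalling were incubated overnight at 30 C and dye-loaded at room temperature. Calcium flux over 180 s after compound addition flagged agonists; a further 180 s read after EC20 dopamine flagged potentiators.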
# [31] = target: D(1A) dopamine receptor (Homo sapiens) (UniProt P21728); assay: HTS Assay for Allosteric Agonists of the Human D1 Dopamine Receptor: Primary Screen for Potentiators (AID 488982)
# Procedure, shortened: as §1
# [32] = target: D(1A) dopamine receptor (Homo sapiens) (UniProt P21728); assay: HTS Assay for Allosteric Agonists of the Human D1 Dopamine Receptor: Primary Screen for Antagonists (AID 488983);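 note: calcium flux response to an EC80 dopamine challenge measured with no-wash dye; nearly all actives have a fitted effect of over 65% in size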
# Procedure, shortened: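 Tetracycline-induced HEK293 T-REx cells expressing force-coupled D1 were plated overnight at 30 C, dye-loaded for calcium, and read kinetically. Compounds were pinned in, then an EC80 dopamine challenge followed after 180 s to reveal antagonism.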
# [33] = Validation screen for small molecules that induce genotoxicity in human embryonic kidney (HEK293T) cells expressing luciferase-tagged ELG1 (AID 493106); note: potency is the fitted concentration of half-maximal effect
# Procedure, shortened: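 HEK293T cells expressing luciferase-tagged ELG1 were exposed to compound or DMSO vehicle for 16 hr at 37 °C, 5% CO2. Genotoxic stress raises ELG1 levels, so increased luciferase signal after ONE-Glo addition and 30 min at room temperature marks hits.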
# [34] = target: Thyrotropin-releasing hormone receptor (Homo sapiens) (UniProt P34981); assay: qHTS for Small Molecule Agonists and Allosteric Enhancers of Human TRH Receptor: Validation Screen for Agonists (AID 493127;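 active = calcium activation more than 3 SD above the typical response in the agonist read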;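 note: intracellular calcium rise by fluo-8 fluorescence before TRH EC20 addition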); conditions: TRH receptor agonist cell assay; at 2 µM; stronger effect = higher value
# Sequence of Thyrotropin-releasing hormone receptor (Homo sapiens) (P34981 whole entry, looked up): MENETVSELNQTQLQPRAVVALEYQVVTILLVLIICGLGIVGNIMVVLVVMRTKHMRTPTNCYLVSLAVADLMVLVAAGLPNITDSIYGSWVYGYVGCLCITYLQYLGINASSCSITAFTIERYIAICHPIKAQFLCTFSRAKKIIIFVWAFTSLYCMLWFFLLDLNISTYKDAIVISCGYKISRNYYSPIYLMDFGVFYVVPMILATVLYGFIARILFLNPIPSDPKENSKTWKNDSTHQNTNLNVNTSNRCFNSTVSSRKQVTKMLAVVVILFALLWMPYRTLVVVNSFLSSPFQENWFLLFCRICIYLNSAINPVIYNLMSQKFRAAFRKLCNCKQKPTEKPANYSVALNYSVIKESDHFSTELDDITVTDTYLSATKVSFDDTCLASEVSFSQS
# Procedure, shortened: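 TRHR-expressing cells were plated overnight in serum-containing medium, then loaded with fluo-8 calcium dye at room temperature for 30 min–1.5 h. After a 10 s baseline, compound was pin-transferred and calcium fluorescence (ex 480/em 530) read kinetically for agonist response.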
smiles,measurement,setting,value
Cc1cccc(/C=C/c2ccccc2)n1,outcome,[1],inactive
same,"activity change, negative = inhibition",[2]; at 57.5 µM (top of the series),1.78% (inactive)
same,max response,[2]; measured here: cell count channel max response,54.4%
same,max response,[2]; measured here: lipid channel max response,55.9%
same,Potency,[3],inactive
same,Potency,[4],inactive
same,Potency,[5],inactive
same,Potency,[6],inactive
same,Potency,[7],inactive
same,Potency,[8],inactive
same,Potency,[9],inactive
same,outcome,[10],inactive
same,outcome,[11],inactive
same,Potency,[12],inactive
same,Potency,[13],inactive
same,outcome,[14],inactive
same,outcome,[15],inactive
same,Potency,[16],inactive
same,Potency,[17],inactive
same,Potency,[18],inactive
same,Potency,[19],inactive
same,outcome,[20],inactive
same,outcome,[21],inactive
same,outcome,[22],inactive
same,Potency,[23],inactive
same,Potency,[24],inactive
same,Potency,[25],inactive
same,Potency,[26],inactive
same,outcome,[27],inactive
same,outcome,[28],inactive
same,outcome,[29],inactive
same,outcome,[30],inactive
same,outcome,[31],inactive
same,outcome,[32],inactive
same,Potency,[33],4.11 µM (active)
same,activation,[34],-7% (inactive)
